Measurements as given in PubChem BioAssay.
Values without a mark were called inactive. Calls of active or inactive are those of the source.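 Rule for the calls: active = mean inhibition above 46.5%, the solvent-only control mean plus 3 SD; inactive = the rest.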

Target: Nuclear receptor coactivator 2 (Homo sapiens) (UniProt Q15596)
Assay: SRC2 coactivator transcriptional activity inhibitors, confirmation, cell-based, luminescence, HEK293, triplicate (AID 652008);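 note: 0% = DMSO-treated cells and 100% = Gossypol at 36 µM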
Conditions: HEK293 GAL4-SRC2 luciferase reporter, at 8.9 µM, stronger effect = higher value

Nuclear receptor coactivator 2 (Homo sapiens), sequence (Q15596 whole entry, looked up): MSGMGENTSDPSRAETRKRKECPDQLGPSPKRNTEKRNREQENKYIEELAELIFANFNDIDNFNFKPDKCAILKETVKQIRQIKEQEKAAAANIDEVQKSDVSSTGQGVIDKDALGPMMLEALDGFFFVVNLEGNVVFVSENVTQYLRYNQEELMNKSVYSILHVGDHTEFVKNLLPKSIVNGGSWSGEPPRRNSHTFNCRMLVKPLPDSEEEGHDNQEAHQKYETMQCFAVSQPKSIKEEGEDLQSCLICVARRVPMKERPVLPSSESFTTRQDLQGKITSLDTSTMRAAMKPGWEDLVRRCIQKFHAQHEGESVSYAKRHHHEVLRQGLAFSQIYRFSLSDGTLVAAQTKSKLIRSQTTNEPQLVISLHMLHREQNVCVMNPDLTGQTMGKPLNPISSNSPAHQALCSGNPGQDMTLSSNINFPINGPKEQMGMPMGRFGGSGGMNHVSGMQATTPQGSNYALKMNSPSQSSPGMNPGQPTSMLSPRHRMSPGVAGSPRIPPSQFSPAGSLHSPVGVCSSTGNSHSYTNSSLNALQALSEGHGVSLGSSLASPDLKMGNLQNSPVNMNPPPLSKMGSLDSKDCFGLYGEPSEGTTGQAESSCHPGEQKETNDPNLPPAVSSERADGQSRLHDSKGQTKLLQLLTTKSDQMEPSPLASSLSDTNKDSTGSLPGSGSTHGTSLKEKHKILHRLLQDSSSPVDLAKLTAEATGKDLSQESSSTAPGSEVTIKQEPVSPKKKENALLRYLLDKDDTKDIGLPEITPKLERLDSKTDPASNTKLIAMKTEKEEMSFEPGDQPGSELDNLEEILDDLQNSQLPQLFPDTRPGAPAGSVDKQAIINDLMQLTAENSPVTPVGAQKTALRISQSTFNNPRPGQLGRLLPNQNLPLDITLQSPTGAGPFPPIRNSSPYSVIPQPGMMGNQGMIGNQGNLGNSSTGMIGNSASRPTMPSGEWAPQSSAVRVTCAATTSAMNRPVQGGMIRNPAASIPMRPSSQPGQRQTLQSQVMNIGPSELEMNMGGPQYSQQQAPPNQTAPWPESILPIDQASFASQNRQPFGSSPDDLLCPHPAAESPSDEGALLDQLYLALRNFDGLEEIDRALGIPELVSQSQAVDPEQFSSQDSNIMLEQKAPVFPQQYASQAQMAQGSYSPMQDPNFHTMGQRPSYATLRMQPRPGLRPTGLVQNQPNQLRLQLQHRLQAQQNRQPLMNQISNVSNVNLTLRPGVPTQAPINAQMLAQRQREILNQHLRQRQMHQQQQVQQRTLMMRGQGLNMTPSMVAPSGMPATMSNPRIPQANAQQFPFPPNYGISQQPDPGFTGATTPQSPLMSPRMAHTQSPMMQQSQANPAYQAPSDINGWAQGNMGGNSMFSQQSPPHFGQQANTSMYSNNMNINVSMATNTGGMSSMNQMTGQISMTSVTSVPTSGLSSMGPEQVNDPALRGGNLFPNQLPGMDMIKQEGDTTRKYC

With O=C(Nc1cccc2c1CCCC2)c1cc([N+](=O)[O-])ccc1Cl the inhibition was 62.2% (active).
For Cc1ccc(C(=O)c2cccc(N)c2)cc1C, the inhibition was 76.3% (active).
With CCN1CCN(C(=S)c2ccc(-c3ccccc3)cc2)CC1 the inhibition was 78.8% (active).
O=C(Nc1ccc2c(c1)OCCO2)c1[nH]c(C(F)(F)F)nc1-c1ccccc1 was tested, and the inhibition was 49.1% (active).
C=C1C(=O)C23CCC4C(C)(C(=O)OC)CCCC4(C)C2CCC1(O)C3 (centres undefined) was tested, and the inhibition was 98.2% (active).
In the case of O=C(CCl)Nc1ccc(Oc2cnc3ccccc3n2)cc1, the inhibition was 46.6% (active).
For COc1ccc(-c2noc(CCCCC(=O)N3CCN(c4cc(C)ccc4C)CC3)n2)cc1, the inhibition was 48.2% (active).
With Cc1ccc(C(=O)C(C(=O)/C=C/c2ccccc2)=C2SCCCS2)cc1 the inhibition was 56% (active).
In the case of COc1ccc(CNc2ncc(-c3ccc(F)cc3)n2C)c2ccccc12, the inhibition was 94.5% (active).

Point of comparison: Cc1cc(NC2CCCC2)n2ncc(-c3ccccc3)c2n1, inhibition 36.5%. Against it:
- CC(=O)N1CCCC(c2cc(C(=O)Nc3ccccc3)no2)C1 (centres undefined) — higher, 40.6%
- COCCNC(=O)c1c[nH]c2ccc(S(=O)(=O)N3CCc4ccccc43)cc2c1=O — lower, 33.5%
- COc1cccc(N2CCN(c3c(C#N)c(C(F)(F)F)nn3C)CC2)c1 — higher, 41.6%
- Cc1nc2sc(C(N)=O)c(N)c2c(C)c1CC(=O)c1ccccc1 — lower, 19.1%
- Cc1ncc(CO)c(/C=N/Nc2ccc(C(F)(F)F)cn2)c1O — higher, 38.8%
- c1ccc2c(-c3cccc4nccn34)cncc2c1 — lower, 11%
- Cc1ccccc1Cn1c(C)nc2ccccc21 — lower, 27%
- O=C(NCCc1cccc(Cl)c1)c1ccc(OC2CCN(Cc3ccccn3)CC2)cc1 — higher, 39.1%
- O=C(Nc1ccc(N2CCN(C(=O)c3ccco3)CC2)c(Cl)c1)c1cc2ccccc2o1 — lower, 3.49%
- Cc1sc2ncnc(NC3CCN(Cc4ccccc4)CC3)c2c1C — lower, 29%
- Cc1ccc(Oc2ccc(C(=O)NCc3ccncc3)cc2)cc1 — lower, 21.1%
- O=[N+]([O-])c1ccc2c(c1)-c1ccccc1C2=NO — lower, 13.5%
- CCn1c(Oc2cccc(Br)c2)nc2c1c(=O)n(C)c(=O)n2C — lower, 10.2%
- CCOC(=O)c1c(C)cc2c(CO)n[nH]c(=O)c2c1C — lower, 34.9%
- O=C1C=C(NCCc2cc(Br)c(O)c(Br)c2)C(=O)c2ncccc21 — lower, 25.9%
- Cn1nnnc1Sc1ncnc2scc(-c3ccc4c(c3)OCO4)c12 — lower, 21.4%
- COc1ccc(S(=O)(=O)N2CCOCC2)cc1NC(=O)CCNC(=O)c1ccc(Br)cc1 — higher, 44.6%
- c1cn(-c2ncnc3sc4c(c23)CCCC4)cn1 — lower, -4.88%
- CC(C)CCNC(=O)c1sc2ccc(S(=O)(=O)N3CCCCC3)cc2c1N — lower, 27.6%
- CN(c1ccc(C(=O)N2CCN(Cc3ccc4c(c3)OCO4)CC2)cc1)S(=O)(=O)c1ccccc1 — higher, 37.4%
- Cc1sc2ncnc(N3CCC(C(=O)N(C)CC(=O)Nc4cccc(F)c4)CC3)c2c1C — lower, 25.1%
- CCN(C(=O)c1cc(S(=O)(=O)N2CCCCC2)c[nH]1)c1ccc(OC)cc1 — lower, 25.9%
- C=C1C(=O)C23C(O)C1CCC2C12COC3(O)C(O)C1C(C)(C)CCC2O (centres undefined) — lower, 25.9%
- COc1ccc2c(=O)cc(-c3ccncc3)oc2c1OC — higher, 41.5%
